Source: ChEMBL document CHEMBL3988442, “University of Dundee, Small-Polar-MMV Screening Library” (2021)

Experiments:
[1] = biological target: T1, Aspartate--tRNA(Asp/Asn) ligase (Mycobacterium tuberculosis (strain ATCC 25618 / H37Rv)) (UniProt P9WFW3); experiment: Assay for Asp RNA synthetase-1 from Mycobacterium tuberculosis; assay type: functional; design: scale not given: direction of the effect not stated beside the values; conditions: 30 µM; note: in the data most compounds retested in dose-response had high values
T1 sequence (whole entry): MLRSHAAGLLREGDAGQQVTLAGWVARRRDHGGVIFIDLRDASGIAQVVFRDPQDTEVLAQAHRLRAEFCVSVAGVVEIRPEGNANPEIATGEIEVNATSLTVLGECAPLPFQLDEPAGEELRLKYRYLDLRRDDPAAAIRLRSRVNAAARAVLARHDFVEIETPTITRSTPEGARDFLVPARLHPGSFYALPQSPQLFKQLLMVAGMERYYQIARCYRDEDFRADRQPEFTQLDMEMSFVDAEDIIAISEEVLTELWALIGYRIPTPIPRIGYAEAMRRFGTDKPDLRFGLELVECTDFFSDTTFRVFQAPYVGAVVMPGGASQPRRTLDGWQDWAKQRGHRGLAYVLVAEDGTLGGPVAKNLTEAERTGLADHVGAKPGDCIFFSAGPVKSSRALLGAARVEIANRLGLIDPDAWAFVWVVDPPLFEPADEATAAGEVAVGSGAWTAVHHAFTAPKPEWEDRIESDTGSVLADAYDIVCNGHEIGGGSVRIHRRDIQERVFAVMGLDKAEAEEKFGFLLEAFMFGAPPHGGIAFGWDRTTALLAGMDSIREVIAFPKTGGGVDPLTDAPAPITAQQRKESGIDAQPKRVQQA

[2] = biological target: Shiga toxin 2 (Escherichia coli O157:H7) (UniProt P09385+P09386); experiment: E. coli 0.157:H7 Shiga Toxin SOP - stx2 screening assay; assay type: functional; design: scale not given: direction of the effect not stated beside the values; conditions: 30 µM

`Cc1cc(CN(C)C(=O)NC2CCN(Cc3ccccc3)C2)no1` (stereo not drawn) was tested, and the Percent Effect [1] was 2.94% and the Percent Effect [2] was -10.9%.
With `Cc1cc(S(=O)(=O)Nc2cccc(-n3cccc3)c2)sc1C(=O)O` the Percent Effect [1] was 7.63% and the Percent Effect [2] was 11%.
`COc1cccc(S(=O)(=O)NC(=O)COC2CCCC2)c1` showed a Percent Effect [1] of 2.03% and a Percent Effect [2] of -4.79%.
For `CCc1nc(C2CCCN(C(=O)c3ccc4c(c3)nnn4C)C2)no1` (stereo not drawn), the Percent Effect [1] was 4.32% and the Percent Effect [2] was -19.5%.
Work on `Cn1cc(-c2nc(CN3CCc4c(ncn4C4CC4)C3)cs2)cn1` yielded a Percent Effect [1] of -0.0232% and a Percent Effect [2] of -83.4%.
In the case of `COc1ccc(CNCc2ccnc(N3CCOCC3)c2)c(OC)c1`, the Percent Effect [1] was 1.38% and the Percent Effect [2] was 17.1%.
Compound `CCOC1COC2(CCN(Cc3ccc4c(c3)OCO4)CC2)C1` (stereo not drawn) has a Percent Effect [1] of -3.53% and a Percent Effect [2] of -2.45%.
In the case of `O=C1COC2(CCN(Cc3ccccn3)CC2)CN1CC1CC1`, the Percent Effect [1] was 4.21% and the Percent Effect [2] was -7.99%.
Work on `c1cnc(N2CCCC(NCc3cccc4c3OCCO4)C2)nc1` (stereo not drawn) yielded a Percent Effect [1] of -1.35% and a Percent Effect [2] of 4.24%.
`CCN(c1ccc(C(=O)NCCCN2CCCC2)cc1)S(=O)(=O)CC` showed a Percent Effect [1] of 2.52% and a Percent Effect [2] of -46.4%.
`Cc1csc(N2CCN(C(=O)CCc3nccs3)CC2)n1` was tested, and the Percent Effect [1] was 2.49% and the Percent Effect [2] was 7.79%.
Work on `COCC(=O)N1CCC[C@]2(C(=O)N(C)C)CN(c3ccccn3)C[C@@H]2C1` yielded a Percent Effect [1] of -2.71% and a Percent Effect [2] of -6.93%.
In the case of `O=C(CN1CCC(C(=O)c2cc(F)ccc2F)CC1)NC1CCCC1`, the Percent Effect [1] was -0.27% and the Percent Effect [2] was -63.4%.
Compound `CC(C)(C)n1ncc2c1NC(=O)CC2c1ccccc1` (stereo not drawn) has a Percent Effect [1] of -5% and a Percent Effect [2] of 22%.
`O=C(c1ccn(-c2cccc(F)c2)n1)N1CCCC(n2cccn2)C1` (stereo not drawn) gave a Percent Effect [1] of -2.68% and a Percent Effect [2] of 1.81%.
`O=C(N1CCCO1)[C@@]12CCO[C@@H]1CCN(Cc1ccccc1)C2` gave a Percent Effect [1] of -1.34% and a Percent Effect [2] of -5.88%.
Compound `CC(C)c1nnc2n1CCN(CC(=O)Nc1nncs1)C2` has a Percent Effect [1] of -2.1% and a Percent Effect [2] of 10%.
`COc1ccccc1CN1CC[C@H]2C[C@@H](C(=O)N3CCCC3)O[C@H]2C1` showed a Percent Effect [1] of 0.335% and a Percent Effect [2] of -13.2%.
Work on `CS(=O)(=O)CCC(=O)Nc1cnn(-c2ccccc2Cl)c1` yielded a Percent Effect [1] of -3.18% and a Percent Effect [2] of -52.3%.
